A short description of assay [1]: NCI Yeast Anticancer Drug Screen. Data for the rad50 strain (AID 155).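 Note: 0% = growth of vehicle-only cultures of the same strain.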 The note with it: S. cerevisiae rad50 strain growth inhibition; at 50.0 µM; hits give high values. The method, boiled down:
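Genetically altered yeast (DNA repair pathway); compound treatment; growth inhibition vs vehicle ctrl.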

The nature of assay [2]: NCI Yeast Anticancer Drug Screen. Data for the mec2-1 strain (AID 157). The note with it: S. cerevisiae mec2-1 strain, at 50.0 µM, hits give high values. The essentials:
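mec2-1 yeast strain, carrying an alteration in DNA damage repair or cell cycle control, was exposed to compounds; growth inhibition was measured relative to vehicle-treated controls.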

Assay [3] can be described thus: NCI Yeast Anticancer Drug Screen. Data for the sgs1 mgt1 strain (AID 161).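 Note: 0% = growth of cultures given vehicle only.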 The note with it: S. cerevisiae sgs1 mgt1 strain, at 50.0 µM, hits give high values. The method, boiled down: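 Compounds are added to genetically altered yeast, and growth is compared with cultures given vehicle alone to give percent inhibition.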
Assay [4] in a line: NCI Yeast Anticancer Drug Screen. Data for the cln2 rad14 strain (AID 165).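 Note: 0% = growth equal to vehicle treated cultures.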 The note with it: S. cerevisiae cln2 rad14 strain, at 50.0 µM, hits give high values. The essentials: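 Yeast carrying cln2 and rad14 alterations (cell cycle control and DNA damage repair) were exposed to compounds. Growth inhibition was measured against vehicle-treated controls.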
The nature of assay [5]: NCI Yeast Anticancer Drug Screen. Data for the bub3 strain (AID 167). The note with it: S. cerevisiae bub3 mutant strain, at 50.0 µM, hits give high values. The essentials: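 Yeast carrying a defined mutation is treated with each compound, and growth is compared with that of vehicle-exposed cells to give inhibition.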
A short description of assay [6]: NCI Yeast Anticancer Drug Screen. Data for the mlh1 rad18 strain (AID 175). The note with it: S. cerevisiae mlh1 rad18 strain growth inhibition; at 50.0 µM; hits give high values. The method, boiled down:
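Growth inhibition of the yeast strain was measured after compound exposure and expressed relative to vehicle-treated controls. The strain carries defined defects in DNA damage repair.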

The panel holds about 79,000 compounds, 15% with a hit somewhere; the sample as a whole holds those more often. Values without a mark were called inactive. The source made the active and inactive calls. Cut-off read from the data, not from the text of the source: active = growth inhibition above about 70%; inactive = the rest. Where a SMILES comes first, the peptide text is derived from it. Bridges are numbered along the chain shown (N, C = ends). [ ]: non-standard residue; d: D form. The star is where a group is joined. ξ: configuration not given here. Cbz = O=C(OCc1ccccc1)*; Aib = CC(C)(N)C(=O)O; Bz = O=C(c1ccccc1)*; OBn = c1ccc(CO*)cc1; Bn = c1ccc(C*)cc1; ξC = NC(CS)C(=O)O; βAla = NCCC(=O)O

In the case of `O=C(CNC(=O)c1ccccc1)NC(CSCc1ccccc1)C(=O)O` (stereo not given) (Bz-Gly-[ξC](Bn)-OH), the growth inhibition in assay [1] was -12.4%; in assay [2], 5.55%; in assay [3], -28.8%; in assay [4] it was -19.1%; in assay [5], -34.2%; in assay [6], -1.3%.
In the case of `NNC(=O)c1ccccc1Cl`, the growth inhibition in assay [1] is -11.2%; in assay [2] it was -21.1%; in assay [3], -11.9%; in assay [4] it was 0.4%; in assay [5], -3.8%; in assay [6], -25.9%.
Regarding `O=C([O-])c1ccc2c(c1)-c1nc-2nc2[n-]c(nc3nc(nc4[n-]c(n1)c1ccc(C(=O)[O-])cc41)-c1cc(C(=O)[O-])ccc1-3)c1ccc(C(=O)[O-])cc21.[Fe+2]`, the growth inhibition is -1.2% in assay [1]; -0.5% in assay [2]; -13.6% in assay [3]; 3.65% in assay [4]; 7.5% in assay [5]; -1.75% in assay [6].
Consider `COc1ccc(/C(=N/N)c2ccccc2)cc1`, for which the growth inhibition in assay [1] was 3.6%; in assay [2], -40.5%; in assay [3] it was -23.6%; in assay [4], -42.4%; in assay [5], -18.8%; in assay [6], -2.15%.
As to `CC1(C)NC(=O)C(NC(=O)C(CC(=O)OCc2ccccc2)NC(=O)OCc2ccccc2)CCCCNC(=O)CCNC1=O` (stereo not given) (Cbz-D(OBn)K[Aib][βAla]; lactam 2-C; configuration not given here), the growth inhibition in assay [1] was -0.7%; in assay [2], -11.6%; in assay [3], -7.95%; in assay [4], 20.4%; in assay [5], -2.35%; in assay [6] it was 1.3%.
As for `CC1c2ncnc(N)c2CN1C(=O)c1ccccc1` (stereo not given), the growth inhibition in assay [1] is 4.55%; in assay [2], -6.85%; in assay [3] it was -3.15%; in assay [4] it was -20.2%; in assay [5], 6.75%; in assay [6], -4.55%.
As to `Cc1ccc(S(=O)(=O)N/N=C2/CCCOC2)cc1`, the growth inhibition was 16.1% in assay [1]; 4.15% in assay [2]; 59.6% in assay [3]; 32.5% in assay [4]; 24.2% in assay [5]; 38% in assay [6].
On to `CCOc1ccccc1N=Nc1c(C)nc(N)nc1OCC`, for which the growth inhibition in assay [1] was 6.65%; in assay [2], 6.65%; in assay [3] it was 6.55%; in assay [4], -30.1%; in assay [5], 4%; in assay [6], 14.9%.
For the compound `CC(=O)N(C(C)=O)n1c(Cc2ccc(Cl)cc2)n[nH]c1=O`, the growth inhibition in assay [1] is 32.1%; in assay [2] it was -53.7%; in assay [3], -26.3%; in assay [4], -5.55%; in assay [5] it was -30.9%; in assay [6] it was -65%.
As to `CCCCCCCCCCCCCCCC[N+]1(CC)CCSCC1`, the growth inhibition is 96.6% (active) in assay [1]; 97.9% (active) in assay [2]; 97.2% (active) in assay [3]; 97.5% (active) in assay [4]; 97.1% (active) in assay [5]; 97.8% (active) in assay [6].
Take `CN(C)C(=O)C1(C)CC2CCC1C2` (stereo not given): the growth inhibition in assay [1] is -2.25%; in assay [2], -15.3%; in assay [3], -8.65%; in assay [4] it was 13.9%; in assay [5], 2.8%; in assay [6], -0.75%.
Turning to `N#CCCCOc1ccccc1`, the growth inhibition in assay [1] is -14.2%; in assay [2] it was -13.6%; in assay [3], 16.4%; in assay [4], -6.7%; in assay [5] it was -2.05%; in assay [6], 5.4%.
As to `C#CCC(O)c1ccc(OC)c(OCc2ccccc2)c1` (stereo not given), the growth inhibition in assay [1] was -6.05%; in assay [2], -17.9%; in assay [3], 18.6%; in assay [4], 4.4%; in assay [5] it was 4.45%; in assay [6] it was -1.4%.
With `O=C(O)Cc1cccc(C(=O)O)c1`, the growth inhibition in assay [1] is -1.55%; in assay [2], -8%; in assay [3] it was -7.3%; in assay [4], 8.4%; in assay [5], -0.45%; in assay [6], -3.35%.
With `Fc1ccc(NC(=S)NCCN2CCCC2)cc1`, the growth inhibition in assay [1] was 3.9%; in assay [2], 34.2%; in assay [3], 8.1%; in assay [4] it was 3.75%; in assay [5], 12.8%; in assay [6], -4.3%.
As for `CC(=O)Nc1ccc(C(N)=S)cc1`, the growth inhibition in assay [1] was 11.8%; in assay [2], 7.5%; in assay [3] it was 3.25%; in assay [4], 5.4%; in assay [5], 10.5%; in assay [6] it was 4.1%.
As to `CC(C)(N)COC(=O)c1ccc([N+](=O)[O-])cc1`, the growth inhibition in assay [1] was 3.4%; in assay [2], -23.7%; in assay [3], 7.1%; in assay [4], 0.15%; in assay [5], 12.2%; in assay [6] it was 10.2%.
In the case of `Cc1ccc(NS(=O)(=O)c2ccc(F)cc2)cc1Cl`, the growth inhibition in assay [1] was 99.7% (active); in assay [2], 99.3% (active); in assay [3] it was 99.7% (active); in assay [4] it was 99.3% (active); in assay [5], 99.6% (active); in assay [6] it was 99.8% (active).
As to `O=C(O)c1cccc(S(=O)(=O)NN2C(=O)CSC2c2ccccc2Cl)c1` (stereo not given), the growth inhibition was 28.5% in assay [1]; -3.95% in assay [2]; 2.85% in assay [3]; 5.9% in assay [4]; 12.7% in assay [5]; 28.7% in assay [6].
As for `O=C(Nc1ccc(O)cc1)c1ccccc1O`, the growth inhibition in assay [1] was 31.6%; in assay [2] it was -20.4%; in assay [3], 14.3%; in assay [4] it was -5.95%; in assay [5], 15.4%; in assay [6], 1.25%.
